Measurements taken from PubChem BioAssay AID931 (National Center for Advancing Translational Sciences (NCATS), 2007).
Inconclusive results are not listed. Active and inactive are the calls of the source. The call rests on the fitted dose curve; in most records, active means well fitted cell-killing curve with a large enough effect; inconclusive means small, poorly fitted or top-dose-only effect; inactive means flat fitted curve, though single readings scatter.

Experiment: Confirmation and Secondary Assay for Modulators of Hemoglobin Beta Chain Splicing at IVS2 654 locus: Cytotoxicity
Conditions: HBB IVS2-654 splicing reporter cells
Excerpt: NIH Chemical Genomics Center [NCGC]
NIH Molecular Libraries Screening Centers Network [MLSCN]
PI Name: Dr. Ryszard Kole
Modulation of Alternative Splicing as Therapy
Abnormal splicing is associated with a number of diseases, including cancer and genetic diseases such as cystic fibrosis, muscular dystrophy and beta-thalassemia. Alteration of disease associated splicing patterns provides a promising target for treatment. […] Mutations in the second intron of the b-globin gene at positions 654 or 705 are clinically relevant and cause mis-splicing which results in an out of frame gene product.
Examination of toxicity of select compounds in EGFP-654 HeLa Cells
HeLa cell lines were stably transfected with a construct in which the EGFP (enhanced green fluorescent protein) cDNA was interrupted by the second intron of the beta-globin gene (IVS2-654). The ISV2 intron contains mutations which cause mis-splicing of EGFP and premature termination of EGFP which results in a nonfluorescent protein product. […] Expression of the transgene was driven by the CMV promoter. Compounds, and related structures identified in the primary screen as potential splicing modulation were examined for their effects on cell toxicity in this follow up assay .
NCGC Assay Protocol Summary:
Toxicity Screening. Freshly thawed HeLa EGFP-654 cells were seeded in 5 ul of optimem media (Invitrogen) containing 2 % fetal calf serum (Hyclone) and 1x penicillin/streptomycin (Invitrogen) at a concentration of 500 cells per well in 1536-well plates. Cells were incubated overnight at 37C in 5% CO2. The next day, cells were treated with DMSO, 500 nM antisense ISV2 654 PNA control oligo, or library compound and allowed to grow at 37C in 5% CO2 for 2 days. Cells were treated with 5 ul/well of freshly prepared ATPlite (Perkin Elmer) and cells were allowed to lyse at room temperature for 5 minutes. Luminescence was captured on an Viewlux CCD imager (Perkin Elmer) using a 15 second integration time and cell death was measured by comparing compound treatments to DMSO treatment (no cell death). […]

Compound	Potency
O=c1[nH]cc(F)c(=O)[nH]1	12.6 µM (active)
CC(=O)[O][Hg][c]1ccccc1	12.6 µM (active)
[Cl-].[Cl-].[Hg+2]	0.398 µM (active)
